Test results from the supplement of paper PMC10849652.
Of roughly 7,900 targets only a part is listed; those with a hit were picked by preference. About 0.6% of all pairs of compound and target were hits.

Columns and labels:
Assay in all cases: log2 fold change, soluble protein after heating vs DMSO (PISA); higher = thermal stabilisation; K562 cells, 10 uM, 30 min; active = over 0.2 and 3.5 SD of the protein, either way, in both replicates (recomputed)
[1] = compound: NC(=O)Nc1cc(-c2cccc(F)c2)sc1C(=O)N[C@H]1CCCNC1
Summary of the method: (§1)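 Values are thermal stability changes relative to control samples and are taken from duplicates. They are stated as log2 fold changes. Before quantification by TMTpro 16plex LC-MS/MS with equalised channel sums, K562 cells at 2×10^6 cells/mL were treated with 10 μM compound for 30 min, heated in aliquots for 3 min across 48°C-58°C, pooled, extracted in PBS with 0.5% NP-40 at 4°C, and centrifuged at 21,000xg for 90 min to give the soluble supernatant.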

[2] = compound: NC(=O)c1cnc(N[C@@H]2CCCC[C@@H]2N)nc1Nc1cccc(-n2nccn2)c1
Summary of the method: as §1

[3] = compound: NC1(c2ccc(-c3nc4ccn5c(=O)[nH]nc5c4cc3-c3ccccc3)cc2)CCC1
Summary of the method: as §1

[4] = compound: NCC(=O)Nc1ccc(-n2nc(C(F)(F)F)cc2-c2ccc3c(ccc4ccccc43)c2)cc1
Summary of the method: as §1

[5] = compound: Nc1ccccc1NC(=O)c1ccc(CNC(=O)OCc2cccnc2)cc1 [entinostat]
Summary of the method: as §1

[6] = compound: O=C(CCCCCCC(=O)Nc1ccccc1)NO [vorinostat]
Summary of the method: as §1

[7] = compound: O=C(CCCCCCNC(=O)c1cnc(N(c2ccccc2)c2ccccc2Cl)nc1)NO [citarinostat]
Summary of the method: as §1

[8] = compound: O=C(O)c1ccc2c(c1)nc(Nc1cccc(Cl)c1)c1ccncc12 [silmitasertib]
Summary of the method: as §1

[9] = compound: O=C1NC(=O)C(c2cnc3ccccn23)=C1c1cn2c3c(cc(F)cc13)CN(C(=O)N1CCCCC1)CC2
Summary of the method: as §1

[10] = compound: c1cc(OCCN2CCCCC2)cc(-c2n[nH]c3ccc(-c4nnc[nH]4)cc23)c1
Summary of the method: as §1

[11] = compound: c1cn2cc(-c3ccc4cn[nH]c4c3)nc(Nc3ccc(N4CCOCC4)cc3)c2n1 [entospletinib]
Summary of the method: as §1

Measured: log2 fold change

SEH1L isoform 1 (UniProt Q96EE3)
UniProt Q96EE3, sequence (Q96EE3 whole entry, looked up): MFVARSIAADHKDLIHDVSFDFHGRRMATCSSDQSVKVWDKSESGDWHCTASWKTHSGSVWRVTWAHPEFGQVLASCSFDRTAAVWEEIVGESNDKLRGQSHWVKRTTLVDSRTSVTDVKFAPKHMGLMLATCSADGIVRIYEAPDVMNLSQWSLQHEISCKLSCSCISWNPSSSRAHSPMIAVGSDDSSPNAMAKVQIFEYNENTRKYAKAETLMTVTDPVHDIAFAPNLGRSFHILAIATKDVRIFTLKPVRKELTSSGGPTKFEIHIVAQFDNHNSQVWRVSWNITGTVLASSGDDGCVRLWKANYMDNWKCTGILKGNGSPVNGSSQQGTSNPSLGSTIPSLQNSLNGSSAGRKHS
inactive: [1] 0.007 | [2] -0.027 | [3] -0.014 | [4] -0.004 | [5] -0.04 | [6] 0.022 | [7] 0.064 | [8] 0.076 | [9] -0.027 | [10] -0.065 | [11] 0.007

RBM8A (UniProt Q9Y5S9)
inactive: [1] -0.044 | [2] 0.075 | [3] -0.045 | [4] -0.068 | [5] 0.037 | [6] -0.025 | [7] 0.03 | [8] 0.011 | [9] -0.019 | [10] -0.076 | [11] 0.061

RPS5 (UniProt P46782)
inactive: [1] 0.035 | [2] 0.105 | [3] 0.153 | [4] 0.133 | [5] -0.043 | [6] 0 | [7] -0.052 | [8] -0.07 | [9] 0.094 | [10] -0.12 | [11] 0.037

SDHC (UniProt Q99643)
inactive: [1] -0.12 | [2] 0.097 | [3] -0.079 | [4] 0.041 | [5] -0.178 | [6] -0.042 | [7] 0.033 | [8] 0.032 | [9] 0 | [10] -0.062 | [11] 0.032

RBM25 (UniProt P49756)
inactive: [1] 0 | [2] 0.007 | [3] -0.058 | [4] -0.025 | [5] 0.031 | [6] 0.067 | [7] 0.015 | [8] 0.019 | [9] 0.005 | [10] -0.053 | [11] -0.078

SENP6 (UniProt Q9GZR1)
inactive: [1] 0.011 | [2] -0.009 | [3] -0.073 | [4] -0.023 | [5] -0.019 | [6] -0.021 | [7] 0.04 | [8] -0.118 | [9] 0.027 | [10] -0.049 | [11] -0.005

RPRD1B (UniProt Q9NQG5)
UniProt Q9NQG5, sequence (Q9NQG5 whole entry, looked up): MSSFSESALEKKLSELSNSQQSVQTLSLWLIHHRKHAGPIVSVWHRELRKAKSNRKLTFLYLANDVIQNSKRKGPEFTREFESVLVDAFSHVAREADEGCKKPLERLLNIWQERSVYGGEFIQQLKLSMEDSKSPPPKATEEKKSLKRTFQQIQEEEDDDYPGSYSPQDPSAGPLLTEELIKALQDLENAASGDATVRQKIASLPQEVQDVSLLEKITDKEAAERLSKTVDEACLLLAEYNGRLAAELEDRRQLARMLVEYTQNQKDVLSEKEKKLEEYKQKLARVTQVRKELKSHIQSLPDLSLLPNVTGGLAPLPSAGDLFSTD
inactive: [1] -0.058 | [2] -0.03 | [3] -0.087 | [4] -0.081 | [5] 0.051 | [6] 0.049 | [7] 0.029 | [8] 0.031 | [10] -0.049 | [11] 0.037
active: [9] -0.346

RBM26 isoform 2 (UniProt Q5T8P6)
UniProt Q5T8P6, sequence (Q5T8P6 whole entry, looked up): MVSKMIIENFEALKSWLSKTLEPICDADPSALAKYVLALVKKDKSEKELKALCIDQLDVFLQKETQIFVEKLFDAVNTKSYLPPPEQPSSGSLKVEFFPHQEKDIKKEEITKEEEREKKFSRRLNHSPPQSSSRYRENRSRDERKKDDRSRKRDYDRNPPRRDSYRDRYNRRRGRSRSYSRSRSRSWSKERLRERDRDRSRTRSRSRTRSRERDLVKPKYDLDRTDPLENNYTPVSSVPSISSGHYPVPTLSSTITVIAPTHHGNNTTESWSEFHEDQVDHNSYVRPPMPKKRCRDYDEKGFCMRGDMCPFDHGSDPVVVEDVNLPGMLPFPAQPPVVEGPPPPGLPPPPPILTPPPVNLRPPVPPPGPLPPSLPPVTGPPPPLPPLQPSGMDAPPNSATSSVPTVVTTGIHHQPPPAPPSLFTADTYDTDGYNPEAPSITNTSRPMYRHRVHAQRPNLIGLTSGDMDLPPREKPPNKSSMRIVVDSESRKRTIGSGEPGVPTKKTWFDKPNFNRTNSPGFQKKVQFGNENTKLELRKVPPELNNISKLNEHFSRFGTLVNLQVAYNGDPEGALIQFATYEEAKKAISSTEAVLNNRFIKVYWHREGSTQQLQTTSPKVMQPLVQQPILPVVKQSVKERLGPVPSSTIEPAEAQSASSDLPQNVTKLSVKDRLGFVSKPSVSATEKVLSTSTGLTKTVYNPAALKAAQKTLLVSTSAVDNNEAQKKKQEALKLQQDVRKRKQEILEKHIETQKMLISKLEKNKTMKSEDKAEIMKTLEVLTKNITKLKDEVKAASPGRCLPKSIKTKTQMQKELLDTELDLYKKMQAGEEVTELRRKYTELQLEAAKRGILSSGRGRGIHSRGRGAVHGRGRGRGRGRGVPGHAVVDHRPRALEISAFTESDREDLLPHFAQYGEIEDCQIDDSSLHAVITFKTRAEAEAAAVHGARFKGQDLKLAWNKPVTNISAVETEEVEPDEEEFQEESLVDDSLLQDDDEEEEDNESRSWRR
inactive: [1] -0.001 | [2] 0.031 | [3] -0.135 | [4] -0.103 | [5] 0.141 | [6] 0.103 | [7] 0.193 | [8] -0.1 | [9] -0.05 | [10] 0.017 | [11] -0.021

RSPRY1 (UniProt Q96DX4)
inactive: [1] -0.054 | [2] 0.051 | [3] -0.104 | [4] 0.061 | [5] -0.016 | [6] -0.02 | [7] -0.075 | [8] 0.028 | [9] -0.072 | [10] -0.008 | [11] -0.023

SCPEP1 (UniProt Q9HB40)
inactive: [1] 0.036 | [2] 0.001 | [4] 0.008 | [5] 0.023 | [6] -0.037 | [7] -0.043 | [8] 0.003 | [9] 0.024 | [10] 0.022 | [11] 0.004
active: [3] -0.314

RHOXF2 (UniProt Q9BQY4)
UniProt Q9BQY4, sequence (Q9BQY4 whole entry, looked up): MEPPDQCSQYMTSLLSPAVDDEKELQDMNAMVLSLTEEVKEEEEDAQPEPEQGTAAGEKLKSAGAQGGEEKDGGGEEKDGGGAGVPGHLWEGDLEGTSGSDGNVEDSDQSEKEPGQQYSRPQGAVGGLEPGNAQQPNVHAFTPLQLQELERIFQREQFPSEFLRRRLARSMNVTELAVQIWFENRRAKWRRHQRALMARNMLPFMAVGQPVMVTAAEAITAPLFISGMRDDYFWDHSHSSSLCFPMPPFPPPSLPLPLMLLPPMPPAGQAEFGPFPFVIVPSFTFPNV
inactive: [1] 0.004 | [2] 0.015 | [3] 0.039 | [4] 0.013 | [5] -0.002 | [6] -0.091 | [7] 0.006 | [8] 0.045 | [9] -0.023 | [10] -0.036 | [11] 0.062

RALA (UniProt P11233)
UniProt P11233, sequence (P11233 whole entry, looked up): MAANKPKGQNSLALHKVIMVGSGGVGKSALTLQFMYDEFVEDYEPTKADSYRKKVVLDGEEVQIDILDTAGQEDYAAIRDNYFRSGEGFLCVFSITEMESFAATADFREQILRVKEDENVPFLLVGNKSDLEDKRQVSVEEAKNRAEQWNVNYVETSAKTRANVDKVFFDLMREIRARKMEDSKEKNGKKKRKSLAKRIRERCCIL
inactive: [1] -0.03 | [2] -0.019 | [3] 0.057 | [4] 0.004 | [5] -0.064 | [6] 0.142 | [7] 0.082 | [8] -0.021 | [9] 0.028 | [10] -0.028 | [11] -0.026

RPS14 (UniProt P62263)
inactive: [1] 0.056 | [2] 0.142 | [3] 0.149 | [4] 0.08 | [5] -0.033 | [6] -0.106 | [7] -0.089 | [8] -0.041 | [9] 0.209 | [10] -0.069 | [11] 0.025

SKP1 (UniProt P63208)
UniProt P63208, sequence (P63208 whole entry, looked up): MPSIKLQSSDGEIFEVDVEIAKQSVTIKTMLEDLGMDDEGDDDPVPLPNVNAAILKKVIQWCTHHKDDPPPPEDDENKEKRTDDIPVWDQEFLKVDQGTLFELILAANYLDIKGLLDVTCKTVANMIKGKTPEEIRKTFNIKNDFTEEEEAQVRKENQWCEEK
inactive: [1] 0.015 | [2] 0.011 | [3] 0.034 | [4] 0.047 | [5] 0.037 | [6] 0.16 | [7] -0.003 | [8] 0 | [9] 0.008 | [10] 0.01 | [11] 0.008

SLC19A1 (UniProt P41440)
inactive: [1] 0.1 | [2] 0.157 | [3] 0.036 | [4] 0.007 | [5] -0.017 | [6] 0.057 | [7] 0.02 | [8] -0.013 | [9] 0.207 | [10] -0.033 | [11] -0.121

SEC23IP (UniProt Q9Y6Y8)
inactive: [1] -0.049 | [2] -0.152 | [3] -0.221 | [4] -0.033 | [5] 0.049 | [6] 0.065 | [7] 0.055 | [8] -0.03 | [9] -0.058 | [10] -0.063 | [11] -0.06

RAB9A (UniProt P51151)
UniProt P51151, sequence (P51151 whole entry, looked up): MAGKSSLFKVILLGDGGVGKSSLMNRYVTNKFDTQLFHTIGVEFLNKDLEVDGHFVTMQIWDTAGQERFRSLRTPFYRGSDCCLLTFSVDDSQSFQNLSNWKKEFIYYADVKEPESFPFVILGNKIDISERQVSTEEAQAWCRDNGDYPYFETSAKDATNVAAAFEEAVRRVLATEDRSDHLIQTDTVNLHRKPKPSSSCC
inactive: [1] 0.014 | [2] -0.026 | [4] -0.022 | [5] 0 | [6] 0.035 | [7] 0.039 | [8] -0.028 | [9] -0.032 | [10] -0.018 | [11] -0.015
active: [3] -0.229

SLBP (UniProt Q14493)
UniProt Q14493, sequence (Q14493 whole entry, looked up): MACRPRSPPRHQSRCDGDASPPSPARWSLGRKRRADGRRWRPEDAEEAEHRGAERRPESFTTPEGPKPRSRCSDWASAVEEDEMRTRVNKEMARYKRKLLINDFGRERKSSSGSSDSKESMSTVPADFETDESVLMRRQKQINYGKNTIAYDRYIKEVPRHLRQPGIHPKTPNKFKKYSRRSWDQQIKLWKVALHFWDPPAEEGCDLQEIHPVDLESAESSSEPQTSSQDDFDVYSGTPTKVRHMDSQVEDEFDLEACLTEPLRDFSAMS
inactive: [1] 0.043 | [2] 0.051 | [3] -0.028 | [4] -0.005 | [5] 0.018 | [6] 0.085 | [7] 0.035 | [8] 0.007 | [9] 0.064 | [10] 0.035 | [11] -0.101

RNF2 (UniProt Q99496)
inactive: [1] -0.04 | [2] -0.023 | [3] -0.003 | [4] -0.051 | [5] 0.102 | [6] -0.048 | [7] 0.054 | [8] 0.003 | [9] -0.014 | [10] -0.102 | [11] -0.003

RANBP2 (UniProt P49792)
inactive: [1] 0.063 | [2] -0.05 | [3] 0.01 | [4] 0.005 | [5] 0.009 | [6] -0.034 | [7] -0.037 | [8] 0.001 | [9] -0.049 | [10] 0.019 | [11] -0.009

SESN2 (UniProt P58004)
UniProt P58004, sequence (P58004 whole entry, looked up): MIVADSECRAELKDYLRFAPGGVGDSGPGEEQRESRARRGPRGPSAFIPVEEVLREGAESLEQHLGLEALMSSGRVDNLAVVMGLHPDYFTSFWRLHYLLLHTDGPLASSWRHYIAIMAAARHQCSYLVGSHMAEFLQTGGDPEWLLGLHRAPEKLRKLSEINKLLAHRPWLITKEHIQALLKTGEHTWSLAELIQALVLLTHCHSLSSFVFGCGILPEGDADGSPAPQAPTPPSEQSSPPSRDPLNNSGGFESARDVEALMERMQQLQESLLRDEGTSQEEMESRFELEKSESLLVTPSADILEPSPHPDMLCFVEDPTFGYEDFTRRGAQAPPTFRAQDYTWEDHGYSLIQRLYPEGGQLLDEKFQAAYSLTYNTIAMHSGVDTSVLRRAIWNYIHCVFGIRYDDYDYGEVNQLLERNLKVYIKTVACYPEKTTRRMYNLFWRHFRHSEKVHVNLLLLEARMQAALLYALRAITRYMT
inactive: [1] -0.069 | [2] -0.159 | [3] -0.129 | [4] -0.093 | [5] 0.075 | [6] 0.079 | [7] -0.081 | [8] 0.108 | [9] -0.123 | [10] 0.026 | [11] 0.167

RFC3 (UniProt P40938)
UniProt P40938, sequence (P40938 whole entry, looked up): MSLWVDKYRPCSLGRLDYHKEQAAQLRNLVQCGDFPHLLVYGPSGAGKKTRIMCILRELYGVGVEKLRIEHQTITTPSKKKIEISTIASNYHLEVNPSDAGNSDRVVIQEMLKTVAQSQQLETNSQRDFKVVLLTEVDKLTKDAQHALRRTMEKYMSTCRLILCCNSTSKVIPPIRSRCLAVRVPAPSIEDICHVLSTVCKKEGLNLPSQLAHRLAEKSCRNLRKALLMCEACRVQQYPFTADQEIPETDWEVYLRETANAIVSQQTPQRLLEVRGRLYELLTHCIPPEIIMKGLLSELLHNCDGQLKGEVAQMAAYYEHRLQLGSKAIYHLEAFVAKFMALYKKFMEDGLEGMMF
inactive: [1] -0.001 | [2] -0.039 | [3] -0.078 | [4] -0.023 | [5] -0.028 | [6] 0.028 | [7] 0.077 | [8] -0.006 | [9] -0.039 | [10] -0.013 | [11] -0.037

REEP4 (UniProt Q9H6H4)
UniProt Q9H6H4, sequence (Q9H6H4 whole entry, looked up): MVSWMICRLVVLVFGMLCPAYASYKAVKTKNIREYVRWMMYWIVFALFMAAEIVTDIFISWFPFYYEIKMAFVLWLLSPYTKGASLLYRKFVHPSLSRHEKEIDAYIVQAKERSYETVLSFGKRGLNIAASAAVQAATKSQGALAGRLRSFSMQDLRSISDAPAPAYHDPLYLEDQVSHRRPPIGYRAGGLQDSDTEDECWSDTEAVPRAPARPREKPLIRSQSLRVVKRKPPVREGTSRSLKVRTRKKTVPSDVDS
inactive: [1] 0.002 | [2] -0.032 | [3] -0.012 | [4] 0.084 | [5] 0.027 | [6] 0.088 | [7] 0.048 | [8] 0.027 | [9] 0.097 | [10] -0.059 | [11] 0.055

RBIS (UniProt Q8N0T1)
UniProt Q8N0T1, sequence (Q8N0T1 whole entry, looked up): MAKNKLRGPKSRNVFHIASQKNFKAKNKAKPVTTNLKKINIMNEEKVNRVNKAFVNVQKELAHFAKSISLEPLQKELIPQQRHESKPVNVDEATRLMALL
inactive: [1] -0.021 | [2] -0.029 | [3] 0.02 | [4] 0.02 | [5] 0.019 | [6] 0.014 | [7] 0.092 | [8] -0.009 | [9] -0.002 | [10] -0.078 | [11] -0.031

SEC16A isoform 5 (UniProt O15027)
inactive: [1] 0.006 | [2] -0.072 | [3] -0.14 | [4] 0.055 | [5] 0.071 | [6] 0.154 | [7] 0.071 | [8] -0.007 | [9] 0.191 | [10] -0.022 | [11] 0.069

RETSAT (UniProt Q6NUM9)
inactive: [1] -0.058 | [2] -0.05 | [3] -0.028 | [4] -0.019 | [5] 0.129 | [6] -0.048 | [7] 0.028 | [8] -0.014 | [9] 0.026 | [10] -0.047 | [11] -0.006

RAB8B (UniProt Q92930)
UniProt Q92930, sequence (Q92930 whole entry, looked up): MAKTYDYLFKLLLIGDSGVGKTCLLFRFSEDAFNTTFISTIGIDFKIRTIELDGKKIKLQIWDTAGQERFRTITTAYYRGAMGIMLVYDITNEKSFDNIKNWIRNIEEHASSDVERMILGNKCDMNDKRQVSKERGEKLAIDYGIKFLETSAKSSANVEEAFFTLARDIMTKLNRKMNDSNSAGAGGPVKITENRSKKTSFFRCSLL
inactive: [1] 0.203 | [2] 0.017 | [3] -0.053 | [4] 0.2 | [5] 0.116 | [6] 0.073 | [7] 0.03 | [8] -0.049 | [9] -0.013 | [10] 0.093 | [11] -0.04

REL (UniProt Q04864)
UniProt Q04864, sequence (Q04864 whole entry, looked up): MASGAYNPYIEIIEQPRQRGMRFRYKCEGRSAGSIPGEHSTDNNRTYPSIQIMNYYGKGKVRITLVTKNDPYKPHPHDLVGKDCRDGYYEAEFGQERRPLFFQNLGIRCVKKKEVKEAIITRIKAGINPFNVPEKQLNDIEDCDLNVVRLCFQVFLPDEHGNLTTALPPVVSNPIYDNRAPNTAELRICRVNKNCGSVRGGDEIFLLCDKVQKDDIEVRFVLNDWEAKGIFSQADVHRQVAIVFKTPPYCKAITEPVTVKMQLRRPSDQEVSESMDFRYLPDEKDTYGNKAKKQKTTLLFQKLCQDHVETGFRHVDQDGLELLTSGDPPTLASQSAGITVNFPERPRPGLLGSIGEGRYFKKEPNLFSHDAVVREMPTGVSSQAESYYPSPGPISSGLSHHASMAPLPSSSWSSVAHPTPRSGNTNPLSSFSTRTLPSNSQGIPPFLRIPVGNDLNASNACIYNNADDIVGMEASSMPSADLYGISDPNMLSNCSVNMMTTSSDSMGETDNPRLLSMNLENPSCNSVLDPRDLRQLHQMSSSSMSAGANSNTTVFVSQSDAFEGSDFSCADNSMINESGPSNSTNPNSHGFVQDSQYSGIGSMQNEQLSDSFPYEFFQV
inactive: [1] -0.053 | [2] -0.131 | [3] -0.108 | [4] 0.028 | [5] -0.007 | [6] -0.122 | [7] 0.053 | [8] 0.053 | [9] -0.054 | [10] -0.09 | [11] 0.054
